This is part of a sample that, as a whole, favours compounds with a hit. Of some 83,000 tested, about 20% had one in any assay.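 Interpretation: 100, growth as untreated; towards 0, rising growth inhibition; 0, no net growth; 0 to -100, cell death. Compounds scoring below 10 were considered active.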 The source made the active and inactive calls.
Legend:
Experiment in all cases: NCI-60 one-dose screen, 48 h (100 = growth as untreated, 0 = no growth, -100 = all killed)
Details in all cases: 10 µM
[1] = test system: RPMI-8226 leukemia
[2] = test system: OVCAR-8 ovarian
[3] = test system: OVCAR-5 ovarian
[4] = test system: OVCAR-4 ovarian
[5] = test system: SK-OV-3 ovarian
[6] = test system: IGROV1 ovarian
[7] = test system: OVCAR-3 ovarian
[8] = test system: HS 578T breast
[9] = test system: NCI/ADR-RES ovarian
[10] = test system: T-47D breast
[11] = test system: BT-549 breast
[12] = test system: MDA-MB-435 melanoma
[13] = test system: SW-620 colon
[14] = test system: MCF7 breast
[15] = test system: HCT-116 colon
[16] = test system: HCC-2998 colon
[17] = test system: KM12 colon

Measured: growth

Nc1cc2c(cc1Cl)-c1ccc([N+](=O)[O-])cc1/C2=N\O
inactive: [1] 44.7% | [2] 99.5% | [3] 145% | [4] 88.9% | [5] 97% | [6] 57.1% | [7] 86.6% | [8] 106% | [9] 95.1% | [10] 101% | [11] 89% | [12] 51.3% | [13] 38.6% | [14] 79.2% | [15] 43.2% | [16] 97.3%

Cc1occc1-c1nnc(SCC(=O)c2ccc(NC(=O)CC(C)C)cc2)o1
inactive: [1] 77.7% | [2] 57% | [3] 105% | [4] 122% | [5] 121% | [6] 69.1% | [7] 104% | [8] 119% | [9] 104% | [10] 102% | [11] 108% | [12] 97.9% | [13] 108% | [14] 107% | [15] 109% | [16] 74.5% | [17] 99.4%

c1ccc(CNc2ncnc3scc(-c4cccs4)c23)nc1
inactive: [1] 40.9% | [2] 63.1% | [3] 99% | [4] 41.2% | [5] 85.1% | [6] 63.6% | [7] 52.8% | [8] 79.7% | [9] 58.8% | [10] 47.3% | [11] 63.7% | [12] 63.7% | [13] 86.1% | [14] 67.1% | [15] 66.5% | [16] 106%

COc1ccc(-c2nc3ncccn3c2-c2nnc(-c3ccc(F)cc3)o2)cc1
inactive: [1] 95.9% | [2] 92.4% | [3] 98.1% | [4] 96.6% | [5] 107% | [6] 110% | [7] 103% | [8] 96% | [9] 93.7% | [10] 98.2% | [11] 99.7% | [12] 107% | [13] 105% | [14] 92.7% | [15] 99.3% | [16] 104%

CSc1nn(-c2ccccc2)c2ncnc(Oc3ccc(C)cc3)c12
active: [4] 9.15%
inactive: [1] 92.4% | [2] 50.7% | [3] 92.5% | [5] 75.2% | [6] 92.7% | [7] 98.1% | [8] 85.9% | [9] 93.4% | [10] 83.4% | [11] 98% | [12] 102% | [13] 103% | [14] 97.7% | [15] 85.3% | [16] 99.4%

CC(=O)N1C/C(=C/c2ccc(Cl)cc2)C(=O)/C(=C/c2ccc(Cl)cc2)C1
inactive: [3] 18.2% | [4] 10.9% | [8] 14.5% | [9] 10.4% | [10] 30.1%
active: [1] -45.2% | [2] 4.95% | [5] -10.9% | [6] -55.7% | [7] -40.6% | [11] -27.2% | [12] -50.3% | [13] -62.4% | [14] -48.4% | [15] -66.4% | [16] -85.1%

CCC(=O)N1C/C(=C/c2ccc(Br)cc2)C(=O)/C(=C/c2ccc(Br)cc2)C1
active: [1] -28.2% | [2] -7.14% | [3] -22.8% | [4] -0.254% | [5] -30.6% | [6] -67.6% | [7] -62.6% | [8] 9.3% | [11] -48.4% | [12] -63% | [13] -64.2% | [14] -16.1% | [15] -88.4% | [16] -85.9%
inactive: [9] 10.2% | [10] 13%

N=C(N)c1ccc(-c2ccc(-c3cccs3)o2)cc1
active: [1] -25.4% | [12] -49.3% | [13] -47.9% | [14] 3.09% | [15] 7.25% | [16] -66%
inactive: [2] 60% | [3] 70.3% | [4] 41.6% | [5] 79.4% | [6] 67.5% | [7] 71.7% | [8] 70.3% | [9] 71.5% | [10] 43.8% | [11] 85.2%

COc1cc(/C=C/C(=O)c2ccc(Cl)cc2)ccc1OS(=O)(=O)c1ccc(C)cc1
inactive: [2] 83.8% | [3] 111% | [4] 92.5% | [5] 96.8% | [6] 97.9% | [7] 80.7% | [8] 129% | [9] 81.4% | [10] 76.8% | [11] 134% | [12] 81.2% | [14] 11.2% | [15] 12.9% | [16] 112% | [17] 81.2%
active: [1] -16.7% | [13] 6.82%

CC/C(=C(/c1ccc(OCCN(C)C)cc1)c1ccc(OC(=O)CCC(=O)c2c(C)[nH]c(/C=C3\N=C(c4ccc[nH]4)C=C3OC)c2C)cc1)c1ccccc1
inactive: [2] 22.8% | [3] 65.3% | [4] 37.4% | [5] 63.5% | [6] 27.6% | [7] 33% | [9] 20.7% | [10] 22.7% | [11] 48.4% | [12] 14% | [16] 41.6%
active: [1] -22.3% | [8] 8.4% | [13] -42% | [14] -12.1% | [15] 5.92%

COc1cc(/C=C2\Oc3cc(OCC(=O)c4ccccc4)ccc3C2=O)cc(OC)c1OC
inactive: [1] 107% | [2] 109% | [3] 136% | [4] 109% | [5] 120% | [6] 55.1% | [7] 110% | [8] 107% | [9] 97.2% | [10] 73.6% | [11] 128% | [12] 103% | [13] 114% | [14] 99.1% | [15] 106% | [16] 120%

CCOC(=O)N/N=C\C(C)=N\NC(=O)OCC
inactive: [1] 98.8% | [2] 99% | [3] 100% | [4] 102% | [5] 98.7% | [6] 108% | [7] 106% | [8] 115% | [9] 97.9% | [10] 99.9% | [11] 99.8% | [12] 88.8% | [13] 99% | [14] 99.5% | [15] 104% | [16] 111% | [17] 102%

Cc1ccc(C(=O)N2C/C(=C/c3ccccc3)C(=O)/C(=C/c3ccccc3)C2)cc1
inactive: [2] 48.7% | [3] 105% | [4] 75.3% | [5] 78.9% | [6] 69.1% | [7] 57.9% | [9] 66.1% | [10] 61.8% | [11] 49.2% | [13] 15.8%
active: [1] -23.1% | [8] 9.99% | [12] -14.1% | [14] 7.53% | [15] -55.5% | [16] -48%

O=C(N/N=C/c1cc2ccccc2c2ccccc12)c1cc(O)c(O)c(O)c1
inactive: [1] 78.8% | [2] 48.5% | [3] 90.4% | [4] 26.4% | [5] 78.8% | [6] 58.7% | [7] 58% | [8] 75.4% | [9] 81.4% | [11] 49.4% | [12] 35.3% | [13] 25.4% | [14] 67.6% | [15] 26% | [16] 94.5% | [17] 83.2%
active: [10] 2.62%

CCOC(=O)N1C/C(=C/c2ccc(F)cc2)C(=O)/C(=C/c2ccc(F)cc2)C1
active: [1] -29% | [2] 9.76% | [4] 9.8% | [6] -34.1% | [7] -29.2% | [8] -10.5% | [9] 9.49% | [11] -44.3% | [12] -47.4% | [13] -66% | [14] -45.9% | [15] -83.9% | [16] -80.9%
inactive: [3] 24.2% | [5] 12.7% | [10] 30.5%

c1ccc(C(NC2CC3CCC2C3)c2ccccc2)cc1 (stereo not given)
inactive: [1] 96.2% | [2] 105% | [3] 101% | [4] 108% | [5] 95.9% | [6] 109% | [7] 114% | [8] 111% | [9] 103% | [10] 99.9% | [11] 78.4% | [12] 91.6% | [13] 106% | [14] 98.4% | [15] 89.9% | [16] 102% | [17] 95%

N=C(N)c1ccc(-c2ccc(-c3cccs3)s2)s1
active: [1] -46.6% | [2] -47.2% | [3] 0.532% | [4] -64.1% | [6] 3.96% | [7] -89.2% | [8] -27.1% | [9] -29.3% | [12] -88.5% | [13] -66.4% | [14] -65% | [15] -87% | [16] -80.3%
inactive: [5] 74.2% | [10] 70.2% | [11] 66.9%

N=C(N)c1ccc(-c2ccc(-c3ccccc3)o2)nc1
inactive: [1] 38.6% | [2] 92.6% | [3] 85% | [4] 75.3% | [5] 100% | [6] 95.7% | [7] 106% | [8] 131% | [9] 100% | [10] 81.5% | [11] 101% | [12] 81.4% | [13] 86.7% | [14] 72.3% | [15] 76.6% | [16] 27.5%

Clc1ccc(Nc2ccnc(NCCCNc3ccnc4cc(Cl)ccc34)n2)cc1
inactive: [3] 18.3%
active: [1] -62.1% | [2] -49% | [4] 6.79% | [5] -32% | [6] -6.05% | [7] -19% | [8] -56.7% | [9] 4.05% | [10] -63.7% | [11] 0.946% | [12] -87.3% | [13] -60.9% | [14] -89.8% | [15] -78.3% | [16] -88.9% | [17] -16.2%
